# Measured values taken from PMC4336329 (PLoS ONE, 2015).
# About 14,000 (4.5%) of roughly 310,000 compounds showed an effect of 50% or more. The effect is printed as a negative number. The full list was thinned out, with strong results kept by preference.
# Biological target: human ether-à-go-go-related gene (hERG) potassium channel (human, UniProt Q12809)
# Assay: primary screen, population patch clamp on CHO cells stably expressing hERG; higher = less effect of the substance
# 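Further: peak tail current of the secondary pulse compared with the same well before compound.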
# Chain of human ether-à-go-go-related gene (hERG) potassium channel (Q12809 whole entry, looked up): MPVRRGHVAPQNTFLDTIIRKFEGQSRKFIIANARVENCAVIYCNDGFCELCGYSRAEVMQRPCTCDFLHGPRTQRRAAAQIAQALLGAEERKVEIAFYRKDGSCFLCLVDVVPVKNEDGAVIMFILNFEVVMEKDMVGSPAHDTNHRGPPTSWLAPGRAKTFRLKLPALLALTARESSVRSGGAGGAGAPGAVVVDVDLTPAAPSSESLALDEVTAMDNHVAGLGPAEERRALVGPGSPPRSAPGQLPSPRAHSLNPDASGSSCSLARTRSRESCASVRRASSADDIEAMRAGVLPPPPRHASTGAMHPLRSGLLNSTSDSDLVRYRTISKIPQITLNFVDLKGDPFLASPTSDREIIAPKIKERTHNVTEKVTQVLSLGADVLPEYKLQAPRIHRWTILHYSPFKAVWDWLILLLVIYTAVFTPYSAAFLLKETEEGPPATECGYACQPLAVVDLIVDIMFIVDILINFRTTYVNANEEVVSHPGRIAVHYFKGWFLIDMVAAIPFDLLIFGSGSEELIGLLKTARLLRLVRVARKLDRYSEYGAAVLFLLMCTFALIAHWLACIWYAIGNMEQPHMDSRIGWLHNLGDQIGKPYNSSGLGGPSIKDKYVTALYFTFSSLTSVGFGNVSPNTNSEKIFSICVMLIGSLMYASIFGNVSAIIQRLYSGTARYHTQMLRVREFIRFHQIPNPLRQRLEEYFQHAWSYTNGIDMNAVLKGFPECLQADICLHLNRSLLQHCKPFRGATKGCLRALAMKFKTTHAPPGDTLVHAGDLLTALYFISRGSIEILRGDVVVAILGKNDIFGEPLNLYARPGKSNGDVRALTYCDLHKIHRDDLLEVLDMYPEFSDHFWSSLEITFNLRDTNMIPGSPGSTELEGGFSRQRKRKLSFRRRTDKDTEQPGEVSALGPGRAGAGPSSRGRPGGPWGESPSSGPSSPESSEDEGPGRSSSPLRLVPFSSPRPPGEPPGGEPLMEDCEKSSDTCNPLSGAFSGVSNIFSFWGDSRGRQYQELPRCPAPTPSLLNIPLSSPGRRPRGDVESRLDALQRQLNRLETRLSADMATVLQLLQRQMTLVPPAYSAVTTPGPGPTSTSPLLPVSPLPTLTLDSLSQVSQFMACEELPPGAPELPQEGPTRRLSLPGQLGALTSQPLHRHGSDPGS
row,Compound,"hERG current change (%, negative = inhibition) at 10uM [%]"
1,OCC1(Cc2ccc(Cl)cc2)CCN(Cc2ccc(Oc3ncccn3)cc2)CC1,-74.1
2,CCCN1CCC(N(CCc2ccccc2)Cc2ccccc2)CC1,-72.2
3,Cc1cc(C)c2[nH]c(=O)c(CN(Cc3cccnc3)C(=S)NCCCN(C)C)cc2c1,-35.6
4,Cc1sc2ncnc(N3CCC(C(=O)NNC(=O)COc4ccccc4Cl)CC3)c2c1C,-38.6
5,O=C(NCc1ccccn1)c1cn(-c2ccccc2)nc1-c1ccc(Cl)cc1,-1.67
6,CCn1c(/C=C/Nc2ccccc2)[n+](CC)c2cc(Cl)c(Cl)cc21.[I-],-79.3
7,CCOC(=O)C1CCCN(Cc2ccc(OCC)cc2)C1 (stereo not shown),-42.9
8,CCCCCC(=O)Nc1ccc(N2CCN(C(=O)c3ccccc3)CC2)cc1,-62.8
9,O=C(NCc1ccc2c(c1)OCO2)C(=O)NCC(c1ccco1)N1CCN(c2ccccc2)CC1 (stereo not shown),16
10,Cc1ccc(S(=O)(=O)Nc2ccc(-c3nc4ccc(C)cc4s3)cc2)cc1,2.32
11,Cc1ccc(-c2nnc3ccc(SCC(=O)NCc4ccco4)nn23)cc1,-6.59
12,Cc1cccn2c(=O)c(/C=C(\C#N)C(=O)NCc3ccco3)c(N3CCCCCC3)nc12,-36.5
13,Cc1ccc(N(CCC(=O)N2CCOCC2)S(=O)(=O)c2ccccc2)cc1,-8.57
14,CC(C)CN(CC(C)C)C(=O)c1cccc(S(=O)(=O)N2CCc3ccccc32)c1,-24.9
15,CCc1ccc(Nc2n[n+](-c3ccccc3)c(-c3c(Cl)cccc3Cl)s2)cc1.[Cl-],-27.5
16,Cc1csc(NC(=O)CN2CCCCCC2)n1.O=C(O)C(=O)O,14.3
17,COC(=O)CSc1nnc(-c2ccco2)n1-c1ccc(C)cc1,-24.2
18,CCOC(=O)C1CCCN(C(=O)Cc2ccc(Cl)cc2)C1 (stereo not shown),6.9
19,COc1ccc(/C=C2\C(=O)NCC(=O)N2Cc2ccccc2)cc1,4.69
20,CS(=O)(=O)c1ccc(Cl)c(NC(=O)c2cccc(-n3cnnn3)c2)c1,-65.6
21,CCn1c(N2CCN(C(=S)NC)CC2)nc2ccccc21,-30.2
22,CCOC(=O)N1CCN(CC(O)COc2ccc(-c3ccccc3)cc2)CC1.Cl (stereo not shown),-60.3
23,COc1ccc2oc(=O)c(C(=O)NCC3CCCO3)cc2c1 (stereo not shown),3.67

row,Compound,"hERG current change (%, negative = inhibition) at 10uM [%]"
1,O=C(/C=C/c1ccccc1)Nc1sc2c(c1C(=O)O)CCC2,5.92
2,Cc1ccsc1C1C(C#N)=C(N)OC2=C1C(=O)CC(C)(C)C2 (stereo not shown),-6.69
3,CN(C(=O)c1ccccc1C(=O)OCC(=O)Nc1ccc(S(N)(=O)=O)cc1)c1ccccc1,-5.32
4,c1cc2c(cc1C1=NNC(=NC3CC3)SC1)OCCO2,16.8
5,CCOC(=O)c1ccccc1NC(=S)N1CC(C)CC(C)C1 (stereo not shown),-7.45
6,C/C=C\C(=O)Nc1cccc(C2=NOC3(C2)C[C@@H](C(N)=O)N(C(=O)CCCCC)C3)c1 (stereo partly shown),-31
7,Cc1cc(N2CCN(C)CC2)nc2ccc(NC(=S)NCc3cccs3)cc12,-56.3
8,COc1ccc(CN(C)CC(=O)c2c(N)n(Cc3ccccc3)c(=O)n(C)c2=O)c(OC)c1,-66.1
9,COc1ccc(-c2nc(CS(=O)CC(=O)NCCN3CCCCC3C)c(C)o2)cc1OC (stereo not shown),16.8
10,CCOc1nc(Nc2ccccc2)nc(OCC)n1,-21.7
11,CCC(C)C(NC=C1C(=O)OC(C)(C)OC1=O)C(=O)O (stereo not shown),-4.97
12,Br.Cn1c(=N)n(CC(=O)c2ccc(Br)s2)c2ccccc21,-6.86
13,CCOc1ccc(/C=N/NC(=S)NC2CC3CC2C2C=CCC32)cc1 (stereo not shown),6.33
14,CC1CC(C)CN(S(=O)(=O)c2ccc3oc(=O)ccc3c2)C1 (stereo not shown),-59.5
15,Nc1nc(N2CCCCC2)nc(N(c2ccccc2)c2ccccc2)n1,17.1
16,COc1ccc(NC(=S)NCc2ccc(F)cc2)c(OC)c1,1.54
17,N#CC1(NC(=O)CN2C(=O)NC(c3ccccc3)(c3ccccc3)C2=O)CCCC1,-55
18,COc1cc(/C=C/C(=O)OCC(=O)Nc2ccc(C)cc2[N+](=O)[O-])ccc1O,-20.5
19,COc1ccc(N2CCN(CCCNC(=O)CCCn3c(=O)[nH]c4ccsc4c3=O)CC2)cc1,-9.7
20,COCC(C)N=C1NN=C(c2cc(C)n(Cc3ccccc3Cl)c2C)CS1 (stereo not shown),-9.9
21,Cc1sc2ncnc(OCC(=O)NCc3cccs3)c2c1C,6.03
22,CCCCn1c(SCc2ccccn2)nc2c1c(=O)n(C)c(=O)n2C,-8.02
23,O=C(COC(=O)CNC(=O)c1ccccc1F)NCC(F)(F)F,9.36

row,Compound,"hERG current change (%, negative = inhibition) at 10uM [%]"
1,CCOC(=O)c1cnc2c(ccc3ccccc32)c1NCCO,-26.4
2,CCOc1ccc(C(=O)N2CCN(c3cccc(Cl)c3)CC2)cc1,-73.7
3,O=C1CC(NS(=O)(=O)c2ccc([N+](=O)[O-])cc2)CN1c1ccc(Cl)cc1 (stereo not shown),-66.6
4,NC(N)=N/N=C/c1cn(-c2ccccc2)nc1-c1cccs1.O=[N+]([O-])O,-62.1
5,c1ccc(-c2nnc(SCc3nc4ccccc4[nH]3)n2Cc2ccco2)cc1,-22.4
6,CCOC(=O)c1[nH]c2ccc(Br)cc2c1NC(=O)CCN1CCC(C(=O)OCC)CC1,-73.9
7,CCCCCn1c(=O)[nH]c2cc(C(=O)N3CCN(C(=O)OCC)CC3)ccc2c1=O,-9.61
8,CC(=O)N1c2ccc(S(=O)(=O)N3CCCC(C(=O)NCc4ccc(Cl)cc4)C3)cc2CC1C (stereo not shown),-2.85
9,Cn1c(CNC(=O)c2ccco2)nnc1SCC(=O)c1ccccc1,10.6
10,CCOc1ccc2c(c1)ncn2Cc1ccccc1,8.33
11,COC(=O)c1c2c(nc3ccccc13)CCC2,-3.81
12,O=C(C[N+]1(CC#Cc2ccccc2)CCOCC1)c1ccccc1.[Br-],35.8
13,COC(=O)[C@@]1(Cc2ccc(OC)cc2)[C@H]2c3cc(C(=O)N(C)C)n(CCSCCO)c3C[C@H]2CN1C(=O)c1ccccc1,-18.4
14,O=C(CSc1ccc(Cl)cc1)Nc1ccc(N2CCN(c3ccccc3)CC2)c(F)c1,24.9
15,CC(=O)N/C(=C\c1cccc([N+](=O)[O-])c1)C(=O)NC(C)C,2.75
16,CCn1c(-c2ccccc2)c[nH]c1=S,15.4
17,CN(C)S(=O)(=O)N1CCN(c2ccccc2)CC1,-1.78
18,CC(=O)Nc1ccc(OCC(O)CN2CCCCC2C)cc1.Cl (stereo not shown),3.85
19,Cc1c(C(=O)Nc2c(F)cccc2F)sc2ncnc(N3CCN(c4ccccc4)CC3)c12,-12.2
20,COc1ccc(OC)c(NC(=O)c2cccc(Cn3cc(Br)c([N+](=O)[O-])n3)c2)c1,-13.9
21,COc1ccc(CCNC(=O)c2nnc(CS(=O)(=O)c3ccccc3)o2)cc1OC,-6.44
22,Cc1cc(F)ccc1NC(=S)NC1CCCC1,17.9
23,COc1ccccc1NC(=S)NC(=O)C(C)C,-21.8

row,Compound,"hERG current change (%, negative = inhibition) at 10uM [%]"
1,Cc1ccc(C)c(N2CCN(CCCc3ccccc3)CC2)c1,-59.9
2,Cc1cccc(N2CCN(C(=O)c3cc4c(=O)n(C)c5ccccc5c4n3C)CC2C)c1 (stereo not shown),-16
3,Cn1c(=O)c2c(nc(CN3CCc4ccccc4C3)n2Cc2ccc(F)cc2)n(C)c1=O,-26.5
4,Cn1cnnc1SCC(=O)Nc1ccccc1C(=O)NC1CCCC1,11.8
5,COc1cccc(CC2(CO)CCCN(Cc3ccc(C)s3)C2)c1 (stereo not shown),-50.5
6,CN1CCN(C(=O)C2=C[C@H](c3coc4ccccc4c3=O)C[C@H](OCc3ccc(CO)cc3)O2)CC1,-41.1
7,Cc1ccc(NC(=O)C2CCC(CNC(=O)[C@@H]3Cc4ccccc4CN3)CC2)cc1 (stereo partly shown),-25.8
8,CCN1C(=S)N[C@@H](c2ccccc2)C(C(=O)OC)=C1C,14.8
9,CC1Cc2ccccc2N1C(=S)NC(=O)c1ccco1 (stereo not shown),16.2
10,CC(C)Cn1nc(C(=O)Nc2cccc(S(=O)(=O)N3CCCC3)c2)c2ccccc2c1=O,-7.01
11,CCc1ccc(-c2cc(C)no2)cc1S(=O)(=O)N1CCN(C(=O)c2ccco2)CC1,-59.6
12,O=C(N/N=C/c1cc(Cl)cc([N+](=O)[O-])c1O)C(O)(c1ccccc1)c1ccccc1,-53
13,CN1CCN(C(=O)c2cc3sccc3n2CC(=O)c2ccccc2)CC1,-27.6
14,CCN1CCCC1CNCc1ccc(OCc2ccc(Cl)nc2)c(OC)c1.Cl (stereo not shown),-39.1
15,O=C(NCCCn1ccnc1)c1ccco1,-4.47
16,CCC(C)(C)n1nnnc1C(c1cccnc1)N1CCN(c2cccc(C(F)(F)F)c2)CC1 (stereo not shown),-41
17,NC(=S)N/N=C/c1c[nH]c2ccc(OCc3ccccc3)cc12,6.65
18,CN(Cc1nccs1)C(=O)C1CCC(=O)N(Cc2ccccc2F)C1 (stereo not shown),-16.1
19,CCN1CCN(Cc2ccc(OC)c(OCc3ccccc3)c2)CC1,-41.9
20,CC(C)CCNC1=CC(=O)CC(c2ccccc2)C1 (stereo not shown),-33.2
21,COc1ccccc1N1CCN(CC(=O)Nc2ccnn2C2CCCC2)CC1,3.01
22,CN(C)CCC(Oc1ccccc1OCc1ccccc1)c1ccccc1.O=C(O)C(=O)O (stereo not shown),-68.6
